The values below come from article PMC12820563, “FoxP3 forms a head-to-head dimer in vivo and stabilizes its multimerization on adjacent microsatellites”.

Over roughly 16,000 sequences, “rpm ratio (pull-down/input)” has its median near 0.5; the highest 2% begin near 5.5. What follows is part of a selection rich in the highest values, with near analogues and random picks from the rest.

For the assay, the target named is T1, MBP-FoxP3dN (Mus musculus, UniProt Q99JB6 188-423).
T1 sequence: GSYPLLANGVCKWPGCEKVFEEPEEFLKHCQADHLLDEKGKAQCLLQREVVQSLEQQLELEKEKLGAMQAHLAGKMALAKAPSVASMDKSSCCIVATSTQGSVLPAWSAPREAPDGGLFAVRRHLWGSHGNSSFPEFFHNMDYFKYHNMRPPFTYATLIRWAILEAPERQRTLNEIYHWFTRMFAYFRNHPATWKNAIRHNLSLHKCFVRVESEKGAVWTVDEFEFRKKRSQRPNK
Put plainly: PD-seq (MBP pull-down with sequencing); 20 mM Tris-HCl pH 7.5, 100 mM NaCl, 1.5 mM MgCl2, 0.4 uM protein, 0.1 uM dsDNA library, 30 min, room temperature, amylose pull-down; high values mean tight binding. Conditions: protein: recombinant; tags: His6-MBP; chain copies: 2; dsDNA, one strand shown. An outline of the steps:
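Binding is reads-per-million enrichment of pull-down over input, with replicates pooled. It comes from 30 min room-temperature incubation in Tris pH 7.5 buffer with NaCl and MgCl2 of 0.4 µM His6-MBP-tagged, N-terminally truncated mouse FoxP3 or FoxP1 fragment from E. coli with 0.1 µM Klenow-filled degenerate double-stranded DNA library, followed by amylose resin capture, three washes and Illumina sequencing of the released DNA.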
“GATGATTGTTCTCCCAGCTGATGAATTGCATCATTCGAGTAAACAAATTTTCCTAATCTTTCTGTTCAAGCGCCATCTAC”: the binding signal was 5.15 RPM ratio (pull-down/input).

Consider “GATGATTGTTCTCCCAGCTGATGAATTCTAGGTATCGAGTAAACAAATTTTCCTAATCTTTCTGTTCAAGCGCCATCTAC”, for which the binding signal was 0.464 RPM ratio (pull-down/input).

With “GATGATTGTTCTCCCAGCTGATGAATTAACACCTTCGAGTAAACAAATTTTCCTAATCTTTCTGTTCAAGCGCCATCTAC”, the binding signal is 0.408 RPM ratio (pull-down/input). For “GATGATTGTTCTCCCAGCTGATGAATTTGTATTGTCGAGTAAACAAATTTTCCTAATCTTTCTGTTCAAGCGCCATCTAC”, the binding signal was 6.39 RPM ratio (pull-down/input). As to “GATGATTGTTCTCCCAGCTGATGAATTATGCCACTCGAGTAAACAAATTTTCCTAATCTTTCTGTTCAAGCGCCATCTAC”, the binding signal is 6.25 RPM ratio (pull-down/input). With “GATGATTGTTCTCCCAGCTGATGAATTAGGCTGATCGAGTAAACAAATTTTCCTAATCTTTCTGTTCAAGCGCCATCTAC” the figure was 0.537 RPM ratio (pull-down/input); with “GATGATTGTTCTCCCAGCTGATGAATTCAGTAGATCGAGTAAACAAATTTTCCTAATCTTTCTGTTCAAGCGCCATCTAC”, 0.408 RPM ratio (pull-down/input). For the sequence “GATGATTGTTCTCCCAGCTGATGAATTGCCAAATTCGAGTAAACAAATTTTCCTAATCTTTCTGTTCAAGCGCCATCTAC”, the binding signal was 0.453 RPM ratio (pull-down/input). On to “GATGATTGTTCTCCCAGCTGATGAATTTGTACTCTCGAGTAAACAAATTTTCCTAATCTTTCTGTTCAAGCGCCATCTAC”, for which the binding signal was 2.81 RPM ratio (pull-down/input).

Take “GATGATTGTTCTCCCAGCTGATGAATTAGTTCTTTCGAGTAAACAAATTTTCCTAATCTTTCTGTTCAAGCGCCATCTAC”: the binding signal was 0.409 RPM ratio (pull-down/input). For “GATGATTGTTCTCCCAGCTGATGAATTAGCTAAGTCGAGTAAACAAATTTTCCTAATCTTTCTGTTCAAGCGCCATCTAC”, the binding signal was 0.231 RPM ratio (pull-down/input). Regarding “GATGATTGTTCTCCCAGCTGATGAATTCAAGTGTTCGAGTAAACAAATTTTCCTAATCTTTCTGTTCAAGCGCCATCTAC”, the binding signal is 0.65 RPM ratio (pull-down/input).

Regarding “GATGATTGTTCTCCCAGCTGATGAATTCCAGTAATCGAGTAAACAAATTTTCCTAATCTTTCTGTTCAAGCGCCATCTAC”, the binding signal was 0.477 RPM ratio (pull-down/input). With “GATGATTGTTCTCCCAGCTGATGAATTGTGGAAGTCGAGTAAACAAATTTTCCTAATCTTTCTGTTCAAGCGCCATCTAC” the figure was 0.274 RPM ratio (pull-down/input). With “GATGATTGTTCTCCCAGCTGATGAATTTCAGCATTCGAGTAAACAAATTTTCCTAATCTTTCTGTTCAAGCGCCATCTAC” the figure was 4.99 RPM ratio (pull-down/input); with “GATGATTGTTCTCCCAGCTGATGAATTGTGCCATTCGAGTAAACAAATTTTCCTAATCTTTCTGTTCAAGCGCCATCTAC”, 6.37 RPM ratio (pull-down/input); with “GATGATTGTTCTCCCAGCTGATGAATTAGGCATCTCGAGTAAACAAATTTTCCTAATCTTTCTGTTCAAGCGCCATCTAC”, 6.82 RPM ratio (pull-down/input). As for “GATGATTGTTCTCCCAGCTGATGAATTGGCTGAATCGAGTAAACAAATTTTCCTAATCTTTCTGTTCAAGCGCCATCTAC”, the binding signal is 0.239 RPM ratio (pull-down/input).
